From ChEMBL document CHEMBL4513216, “Probing the Open Global Health Chemical Diversity Library for Multistage-Active Starting Points for Next-Generation Antimalarials” (ACS Infect Dis, 2020)
The campaign covered roughly 68,000 compounds. About 2,700 (4%) showed an effect of 50% or more. Only a selection was taken, and strong results are over-represented in it overall.

Each molecule was assayed on Plasmodium berghei (assay: Screen against P. berghei liver stage (PbLuc), transformed with Luciferase, at 2uM). Settings: tested at 2 uM.
Format: functional, HepG2

Row | Compound | INHIBITION
1 | CN(C)c1nccc(N(C)C2CCCCC2)n1 | 38.67%
2 | O=C(c1cc(CC2(NCc3ccccc3)COC2)no1)N1CCCCC1 | 56.76%
3 | O=C(c1cccc(-n2cnnc2)c1)N1C[C@@H](O)[C@H](N2CCOCC2)C1 | -8.04%
4 | CCOC(=O)Cn1c(=O)nc(N)c2c(-c3ccc(OC)cc3)csc21 | 69.62%
5 | Cc1cccc(CN2CCN(c3nc(CO)cs3)CC2)c1 | 86.36%
6 | Cc1cc(N2CCC(O)(CN(C)C(=O)CCN)CC2)c2cnccc2n1 | 57.47%
7 | CNC(=O)CS(=O)(=O)Cc1ccc(OC)c(F)c1 | 69.67%
8 | O=c1cc(N2CCCC2)cnn1CC(F)F | 18.81%
9 | N#CCCN(Cc1ccco1)C(=O)c1ccc(OCC2CC2)cc1 | -5.51%
10 | COCCNC(=O)c1cc(C2CC2)nc2onc(C3CCNC3)c12 (centres undefined) | 5.75%
11 | COC(=O)c1ccc(C2SC(C)=Nc3c2c(=O)[nH]n3C2CCCC2)cc1 (centres undefined) | -3.18%
12 | Cc1oc(NC(=O)C(C)N2CCN(C(C)(C)CO)CC2)c(C#N)c1C (centres undefined) | 10.1%
13 | Cc1nccn1C1CCCN(C(=O)c2ccc3c(c2)CCC3)C1 (centres undefined) | -33.61%
14 | COc1cccc(Cn2cc(C3=CCN(CCO)CC3)cn2)c1 | 13.24%
15 | COc1cccc(OCC2CCCN(C(C)=O)C2)c1 (centres undefined) | 12.91%
16 | NC(=O)C(NC1CCN(CC2CCCCC2)CC1)c1ccccc1 (centres undefined) | 15.27%
17 | Cc1cc2ncc(C(C)NCc3cccnc3)c(C)n2n1 (centres undefined) | 19.6%
18 | N#Cc1cccc(N2CCCC3(CCC(=O)N(C4CCCC4)C3)C2)n1 (centres undefined) | -11.07%
19 | CCC1CCCCN1Cc1ncc(C(C)(C)C)o1 (centres undefined) | 70.27%
20 | CC1(c2ncc(CN3CCN(c4ncccn4)CC3)cn2)CCCCO1 (centres undefined) | -30.88%
21 | Cc1ccnn1CCC(=O)N1CCN(C2CCc3ccccc3C2)CC1 (centres undefined) | 14.13%
22 | Cc1cc(C(=O)N2CCN(C(=O)CC(C)C)[C@@H]3CS(=O)(=O)C[C@@H]32)no1 | -57.02%
23 | CC(C)NC(=O)[C@@H]1C[C@@H]2CCN(Cc3ccoc3)C[C@H]2O1 | 0%
24 | CS(=O)(=O)CCN(CCCO)C1CCc2ccccc21 (centres undefined) | 14.3%
25 | Cc1occc1C(=O)N1CCOCC2(CCN(Cc3nccs3)C2)C1 (centres undefined) | 3.85%
26 | CC1CN(S(=O)(=O)c2ccc(C(=O)NCC(F)F)cc2)CCCO1 (centres undefined) | 9.21%
27 | Cc1c(C2CC(=O)Nc3c2cnn3C(C)C)cnn1C (centres undefined) | -0.58%
28 | Cc1ccc(CN2CCN(c3ncccc3Cl)CC2CCO)cc1 (centres undefined) | -87.47%
29 | COCCC1(CNC(=O)NCC2CCCN(C)C2)CCCC1 (centres undefined) | -24.61%
